Screens deposited in PubChem by several laboratories.
MEKK2 mut-MEK5: signal of MEK5 binding to mutant human MEKK2 PB1 domain; bead flow cytometry, Alexa488-MEK5 binding to MEKK2 mutant; percent response, % at 10 µM; 0.35% of 290,000 active; in the data active = percent response above about 24%, passing the limit was not always enough
dFosB act: activators of mouse delta FosB homodimer | purified delta FosB, TAMRA-CDK5 oligo fluorescence polarization; percent of positive-control signal above neutral wells | 0.99% of 340,000 active | activation, % at 25 µM | P13346;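 active = mean activation above about 17%, with every replicate also reaching it, limit read from the data, passing the limit was not always enough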
DNA FID counter: fluorescent intercalator displacement, NS3 helicase counter-screen; DNA fluorescent intercalator displacement, fluorescence; AID 1845; 0.17% of 290,000 active; inhibition, % at 7.9 µM; in the data active = inhibition above about 37%;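 also: higher means more ethidium bromide displaced from hairpin DNA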
MEKK3 PB1 HTS: raises or lowers MEK5 binding to the human MEKK3 PB1 domain | Q99759 | bead-based flow cytometry, Alexa488-MEK5 binding to MEKK3; actives lie on both sides; 0 = blocked by unlabeled MEK5, 100 = vehicle | binding response (% of control), % at 10 µM | 1.4% of 290,000 active | AID 1529;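 active = binding response more than 3 SD above or below the average of its plate-row segment, actives on both sides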;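 also: Alexa488 bead fluorescence after subtracting the streptavidin-only scavenger bead signal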
Target sequence (Q99759 whole entry, looked up, the tested form may be a part): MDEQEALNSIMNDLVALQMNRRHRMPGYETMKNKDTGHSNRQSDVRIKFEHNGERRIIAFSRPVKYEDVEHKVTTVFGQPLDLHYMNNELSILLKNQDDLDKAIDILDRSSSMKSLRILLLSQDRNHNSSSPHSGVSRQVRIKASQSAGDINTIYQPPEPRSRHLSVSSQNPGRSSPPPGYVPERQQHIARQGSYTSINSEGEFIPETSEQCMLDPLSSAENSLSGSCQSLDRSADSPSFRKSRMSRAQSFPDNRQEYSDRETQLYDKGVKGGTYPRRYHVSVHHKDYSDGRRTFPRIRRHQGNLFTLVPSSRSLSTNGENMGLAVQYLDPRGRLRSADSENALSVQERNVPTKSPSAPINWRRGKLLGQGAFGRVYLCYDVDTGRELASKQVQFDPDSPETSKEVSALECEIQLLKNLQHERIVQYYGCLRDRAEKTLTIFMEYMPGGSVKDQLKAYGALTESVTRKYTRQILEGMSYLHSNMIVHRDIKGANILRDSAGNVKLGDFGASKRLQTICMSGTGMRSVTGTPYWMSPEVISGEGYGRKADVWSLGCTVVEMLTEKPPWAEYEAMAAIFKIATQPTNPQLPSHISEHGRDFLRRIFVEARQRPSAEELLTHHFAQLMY
MEKK2wt PB1 HTS: raises or lowers MEK5 binding to wildtype human MEKK2 PB1 domain. binding response (% of control), % at 10 µM. bead flow cytometry, Alexa488-MEK5 binding to MEKK2 WT; actives lie on both sides. Q9Y2U5. AID 1531. 1.1% of 290,000 active; in the data active = binding response below about 67% or above about 130%
MEKK2wt confirm: raises or lowers MEK5 binding to wildtype human MEKK2, retest | 2.4% of 5,900 active | binding response (% of control), % at 10 µM | AID 1892 | shares compounds with MEKK3 PB1 HTS | bead flow cytometry, Alexa488-MEK5 binding to MEKK2 WT; actives lie on both sides; in the data active = binding response below about 16% or above about 210%; inactive = in between
MEKK2mut confirm: signal of MEK5 binding to mutant human MEKK2, retest. shares compounds with MEKK3 PB1 HTS. bead flow cytometry, Alexa488-MEK5 binding to MEKK2 mutant. percent response, % at 10 µM. 2% of 5,900 active. AID 1893; in the data active = percent response mostly above about 71%, no sharp cut-off; inactive = mostly below about 38%;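 also: higher means compound restores mutant binding toward wildtype level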
MEKK3-MEK5 inh: MEKK3-MEK5 PB1 inhibition, single concentration confirmation. 1.8% of 5,900 active. binding response (% of control), % at 10 µM. shares compounds with MEKK3 PB1 HTS. AID 1894. bead flow cytometry, Alexa488-MEK5 binding to MEKK3; stronger effect = lower value;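 active = binding response below 72% of control, or above a set upper limit, though filed actives all read lower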
Hits are given with their value; . = inactive; / = no result shown; + = active, no number; [ ] = dose if it differs, or a comment. Shown are actives, neighbours in structure and some others; about 2.9% of the full set was active somewhere.

SMILES	MEKK2 mut-MEK5	dFosB act	DNA FID counter	MEKK3 PB1 HTS	MEKK2wt PB1 HTS	MEKK2wt confirm	MEKK2mut confirm	MEKK3-MEK5 inh
COc1ccc2nc(NC(=O)c3sc4nc(C)cc(C)c4c3N)sc2c1	.	.	.	48[inhibitor]	.	.	.	.
CC1CC1C(=O)OCC(=O)Nc1ccc(N=Nc2ccccc2)cc1 (stereo unspecified)	.	.	.	136.0	.	.	.	.
COc1ccc(N=C2S/C(=C\c3ccc(N4CCOCC4)o3)C(=O)N2CCc2c[nH]c3ccccc23)cc1	99	.	.	.	161	.	.	.
COc1ccc(C(=O)N2CCN(S(=O)(=O)c3ccc(Cl)cc3)CC2)cc1S(=O)(=O)N1CCOCC1	/	.	/	/	/	/	/	/
O=[N+]([O-])c1ccc(CN2CCN(c3ccc(Cl)cc3)CC2)o1	.	.	.	.	.	/	/	/
COc1ccccc1CNC(=O)N/C=C/c1ccc(Cl)cc1	.	.	.	.	.	/	/	/
O=C(Nc1cccc(Cl)c1)c1cc2c(=O)n3ccccc3nc2s1	.	.	.	.	.	/	/	/
CC(=O)N1CCN(c2ccc(NC(=O)C(c3ccccc3)c3ccccc3)cc2)CC1	.	.	.	.	.	/	/	/
Cc1ccccc1NC(=O)C(C)N1C(=O)c2ccccc2C1=O (stereo unspecified)	.	.	.	.	.	/	/	/
CCC(C)c1ccc(OCC(=O)Nc2ccc3[nH]c(=O)[nH]c3c2)cc1 (stereo unspecified)	.	.	.	198	.	.	.	.
FC(F)(F)c1cccc(NC(=S)NC(c2ccccc2)c2ccccc2)c1	.	.	.	152	169	.	.	.
COc1cccc(NC(=O)CCCn2nc(C)c3c(C)n(-c4ccccc4)nc3c2=O)c1	.	.	.	.	.	/	/	/
O=C(O)/C(=C/c1ccco1)NC(=O)c1ccccc1	.	.	.	128	.	.	.	.
Cc1ccc(NC(=O)COc2ccccc2C(=O)Nc2ccccc2)cc1Cl	68.0	.	.	.	146.0	.	.	.
CCCOc1ccc(C(=O)Nc2c[nH]c(=O)[nH]c2=O)cc1	.	.	.	.	.	/	/	/
Cc1nc(C(=O)NC(C)C)nn1-c1cc(Cl)cc(Cl)c1	.	.	.	.	.	/	/	/
COc1cc(C(=O)NCCN2CCCC2)cc(OC)c1OC	.	.	.	.	.	/	/	/
Cc1nn2c(N3CCN(C)CC3)cc(C(C)(C)C)nc2c1-c1ccccc1	.	.	.	.	144.0	.	.	.
O=C1N/C(=N/O)S/C1=C/c1cccc([N+](=O)[O-])c1	.	.	.	.	.	/	/	/
CCCNc1c(NS(=O)(=O)c2ccc(C)c(C)c2)c(=O)oc2ccccc12	.	.	.	.	.	/	/	/
Cc1ccc2c(c1)N(C(=O)CCC(=O)NCCCN1CCN(C)CC1)CCO2	.	.	.	.	.	/	/	/
CCOC(=O)COc1c(Br)cc(C2NC(=O)NC(C)=C2C(C)=O)cc1OC (stereo unspecified)	.	.	.	131.0	.	.	.	.
CCc1ccccc1NC(=O)COc1ccc2c(=O)c(Oc3cc(C)ccc3C)coc2c1	.	.	.	.	.	/	/	/
O=C(c1ccc2ccccc2c1)c1c[nH]cc1-c1ccccc1	.	.	.	129	.	.	.	.
O=C(c1ccc(Cl)cc1)C1CCN(Cc2ccccc2)CC1	.	.	.	.	.	/	/	/
SMILES	MEKK2 mut-MEK5	dFosB act	DNA FID counter	MEKK3 PB1 HTS	MEKK2wt PB1 HTS	MEKK2wt confirm	MEKK2mut confirm	MEKK3-MEK5 inh
Clc1ccc2c(NCc3ccccn3)ccnc2c1	.	.	.	.	.	/	/	/
CCC(C(=O)NC(C)(C)C)N(C(=O)Cn1nnc(-c2ccccc2F)n1)c1cnc2ccccc2c1 (stereo unspecified)	.	.	.	128.0	.	.	.	.
Cc1ccc(N2C(=O)Nc3ccc(Br)cc3C2(O)C(=O)NCCN(C)C)cc1C (stereo unspecified)	.	.	.	.	.	/	/	/
COc1ccc(NC(=O)COC(=O)c2ccc([N+](=O)[O-])o2)cc1Cl	.	.	.	131	.	.	.	.
CN(C)CCNC(=O)c1cccc2ccc(-c3ccc(-c4ccccc4)cc3)nc12	/	.	/	/	/	/	/	/
CNc1ccc(C(=O)N2CCN(S(=O)(=O)c3ccc4c(c3)OCCCO4)CC2)cc1[N+](=O)[O-]	.	.	.	.	.	/	/	/
Cc1cc(NC(=O)CSc2nc3c(cnn3-c3cccc(Cl)c3)c(=O)[nH]2)no1	/	.	/	/	/	/	/	/
Cc1cccc(C)c1NC(=S)N(CCCN1CCOCC1)Cc1cccnc1	.	.	.	.	.	/	/	/
c1ccc(Nc2ncnc3[nH]ncc23)cc1	.	/	.	.	.	/	/	/
CCCCOc1ccc(Br)cc1/C(C)=N/NC1=NCCN1	35	.	.	.	162	.	.	.
CCOc1ccccc1CN1CCN(Cc2c[nH]c3ccccc23)CC1CCO (stereo unspecified)	.	.	.	.	134	.	.	.
Cc1ncc([N+](=O)[O-])n1CC(=O)N/N=C/c1ccc(F)cc1	.	.	.	.	.	/	/	/
CCc1c(C2(O)CCCCC2)[nH]c2ncccc12	/	.	/	/	/	/	/	/
Cc1nc2c3cc(F)ccc3n(Cc3ccccc3F)c2s1	.	.	.	140.0	.	.	.	.
NC(=O)C1CCN(c2ncc(C(F)(F)F)cc2Cl)CC1	.	.	.	130	.	.	.	.
Cc1nn2c(COc3ccc(NC(=O)c4ccccc4)cc3)nnc2c2ccccc12	.	.	.	147	.	.	.	.
O=[N+]([O-])c1cc2c(cc1CN1CCN(CCOCCO)CC1)OCO2	.	.	.	.	149	.	.	.
Cc1ccccc1C(=O)NCc1nnc(SCC(=O)N2CCN(c3ccccc3)CC2)n1C	.	.	.	.	.	/	/	/
O=C(NNc1cc(Cl)ccc1Cl)c1c(F)cccc1Cl	.	.	.	129	.	.	.	.
Cc1ccc(CNS(=O)(=O)c2c(C(=O)N3CCCCC3)c(C)n(C)c2C)o1	.	.	.	.	.	/	/	/
CC(C)c1ccccc1NC(=O)COc1ccc2c(=O)c(Oc3ccc4ccccc4c3)coc2c1	.	/	.	184.0	.	.	.	.
Cc1ccc(C)c(NC(=O)C2CCCN(S(=O)(=O)c3ccc4[nH]c(=O)ccc4c3)C2)c1 (stereo unspecified)	.	.	.	.	.	/	/	/
COc1ccccc1-c1ccc(NC2CCCCC2)nn1	.	.	.	81.0[inhibitor]	.	.	.	.
CCc1ccccc1Nc1nn2c(=O)c3ccc(C(=O)NCc4ccccn4)cc3nc2s1	.	.	.	.	.	/	/	/
CCn1c(=N)n(CC(=O)c2cccc([N+](=O)[O-])c2)c2ccccc21	.	.	.	.	.	/	/	/
COc1ccc(CCC(=O)Nc2cc(Cl)ccc2N2CCN(C)CC2)cc1	25.0	/	.	.	.	.	.	.
Cc1ccc(C(=O)NC(=S)Nc2nc(-c3cccc([N+](=O)[O-])c3)cs2)c(Cl)c1	.	.	.	45[inhibitor]	.	.	.	.
